An excerpt weighted towards active compounds, which were near 3% of everything screened.
MITF TRPM1 inh: MITF TRPM1 promoter inhibition in SK-MEL-5 cells | SK-MEL-5 TRPM1 promoter luciferase, 24 h | hit rate 0.83% among 330,000 | inhibition, % at 12.5 µM | AID 488899;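 active = mean inhibition across replicates of 60% or more, whatever share of single replicates reaches that level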
KKLEB cytotox: reduces viability of KKLEB cystic fibrosis airway cells. KKLEB CF airway cells viability, ATPlite luminescence, overnight; active compounds read low; cells stimulated with P. aeruginosa culture filtrate. hit rate 0.36% among 360,000. activity change (cytotoxicity), % at 5 µM;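 active = corrected activity change at or below -50% at 5 µM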
LMP1 NFkB inh: reduces LMP1-driven NF-kappaB luciferase signal; hit rate 0.69% among 350,000; inhibition, % at 12.5 µM; LMP1-induced NF-kappaB luciferase reporter cells, luminescence; AID 504558; in the data active = inhibition above about 41%
CF NFkB block: cystic fibrosis NF-kB activation inhibition; KKLEB NF-kB-GFP reporter, PAF-induced, GFP fluorescence overnight; inhibition, % at 5 µM; hit rate 0.86% among 360,000; AID 588850;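 active = at least 50% inhibition at 5 µM, scaled per plate between neutral and stimulator controls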;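 also: PAF is a Pseudomonas aeruginosa culture filtrate used as stimulus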
HIF-2a inh: inhibitors of HIF-2a; 786-0 RCC cells HIF-2a reporter, luciferase luminescence, overnight; inhibition, % at 18.8 µM; hit rate 0.72% among 360,000; AID 624352;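 active = inhibition of the luminescence signal of 40% or more relative to plate controls, in a single-dose primary screen at 18.75 µM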
Peg3 prom inh: inhibitors of Peg3 promoter. HeLa PEG-Prom luciferase reporter, luminescence, overnight. inhibition, % at 20 µM. hit rate 1.7% among 360,000;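 active = inhibition of at least 50% at 20 µM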
Numbers stand for hits; 0 = inactive; - = no result shown.

SMILES	MITF TRPM1 inh	KKLEB cytotox	LMP1 NFkB inh	CF NFkB block	HIF-2a inh	Peg3 prom inh
O=C(Nc1ccc2c(c1)OCO2)C(=O)c1c[nH]c2ccccc12	0	0	0	0	0	0
Cc1cccc(Cn2cc(SCC(=O)Nc3nccs3)c3ccccc32)c1	0	0	82	0	0	0
O=C(Nc1ccc(N2CCN(C(=O)c3ccccc3)CC2)cc1)c1ccc2c(c1)OCCO2	0	0	0	0	0	0
CCOC(=O)N1CCC(Nc2c(N3CCN(c4cc(Cl)ccc4C)CC3)c(=O)c2=O)CC1	-	0	0	0	0	0
COc1ccc(NC(C)=O)cc1S(=O)(=O)NCc1ccc2c(c1)OCO2	-	0	0	0	0	0
N#CC1=C(N)C(C#N)(C#N)C(c2cccnc2)C2CC(c3ccccc3)CC=C12 (stereo not drawn)	0	0	55	69	0	0
CC1(C)CC(N2CCCC2)=CC(=[N+]2CCCCC2)C1	0	0	0	0	0	0
Cc1cccc(Nc2nc(N)c([N+](=O)[O-])c(N3CCCC(C)C3)n2)c1 (stereo not drawn)	0	0	0	0	0	55
CC(C)(C)OC(=O)[C@H](Cc1ccccc1)NC(=O)c1[nH]cnc1C(=O)Nc1cccc(Cl)c1	0	0	0	0	0	0
O=C(Cn1c2ccccc2c(=O)c2ccccc21)N/N=C/c1ccc(N2CCCC2)c([N+](=O)[O-])c1	89	0	0	0	0	91
Cc1cccnc1NC(=O)C1CCN(S(=O)(=O)c2c(C)noc2/C=C/c2ccco2)CC1	0	0	0	0	0	0
FC(F)(F)c1cc(Cl)c2nc(-c3ccccc3)c(Cc3cccc(Cl)c3)n2c1	-	-	-	-	0	-
CC(C)(C)n1nnnc1C(c1cc2ccccc2o1)N(CCC#N)Cc1ccccc1 (stereo not drawn)	-	-	-	-	0	-
O=C(NNC(=O)c1ccccc1-n1cccc1)c1cccnc1	-	0	0	0	0	0
c1ccc2c3c([nH]c2c1)C(C1CCCCC1)N(Cc1ncc[nH]1)CC3 (stereo not drawn)	0	0	73	0	0	0
Oc1cccc(Nc2c3ccccc3nc3ccccc23)c1	0	0	0	0	0	76
O=C(Nc1cccc(S(=O)(=O)N2CCCC2)c1)[C@H]1C[C@H](O)[C@@H](CO)O1	-	0	-	0	0	0
CCOC(=O)C1=C(CCl)NC(=O)NC1c1ccc2c(c1)OCO2 (stereo not drawn)	69	0	0	0	0	0
CCc1cc(C(=O)Nc2cc(S(=O)(=O)N3CCCCC3)ccc2N2CCN(C)CC2)sc1C	-	0	0	0	0	0
Cc1ccc(NC(=O)OC(C)N2CCCCC2)cc1NC(=O)OC(C)N1CCCCC1 (stereo not drawn)	0	0	0	0	0	0
COc1ccc(O[C@@H]2O[C@H](COC(C)=O)[C@@H](OC(C)=O)[C@H](OC(C)=O)[C@H]2NC(C)=O)cc1	0	0	0	0	0	79.4
O=C(Cn1cc(CNC(=O)C2CCCCC2)nn1)Nc1cc(C(F)(F)F)ccc1Cl	0	0	42	0	0	0
COc1cc(/C=C2/C(=O)ON=C2c2ccccc2)ccc1O	0	0	0	0	53	0
COc1ccccc1C(=O)Nc1c[nH]c(=O)[nH]c1=O	0	0	52	0	0	64
Cc1ccc(CNC(=O)C2CCN(S(=O)(=O)c3c(C)noc3/C=C/c3ccco3)CC2)cc1	0	0	83.1	0	0	0
COc1ccc(C)cc1NC(=O)COC(=O)Cc1c[nH]c2ccccc12	-	0	0	0	0	0
CC(=O)Nc1nc(C)c(-c2csc(Nc3cccc([N+](=O)[O-])c3)n2)s1	0	0	49.9	85.5	0	0
O=C1CCC(C(=O)N2CCN(c3ccccc3)CC2)CN1Cc1ccc(Cl)cc1 (stereo not drawn)	-	0	0	0	0	0
COc1ccccc1Nc1c2ccccc2nc2ccccc12	0	0	0	0	0	88
